This note sets out measurements from PubChem BioAssay (NCATS).

Test [1] in a line: Counterscreen qHTS for small molecule stabilizers of the endoplasmic reticulum resident proteome: GLuc-NoTag assay (AID 1508627). Further: potency means the concentration at half of the fitted maximal effect.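 On activity change, negative = inhibition: SH-SY5Y cells given compound then 100 nM thapsigargin to empty ER calcium; 0% = thapsigargin alone and -100% = DMSO vehicle control.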 In outline: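 Luminescence of Gaussia luciferase secreted into the medium (coelenterazine, 0.07x final, unlysed cells) was the read-out. Human SH-SY5Y neuroblastoma cells constitutively secreting untagged GLuc received compound for 19 h, then 100 nM thapsigargin for 4 h.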
(The purpose of a counterscreen is to sort out artefacts and off-target activity.)

Test [2] is described as follows: Confirmatory qHTS for small molecule stabilizers of the endoplasmic reticulum resident proteome: Secreted ER Calcium Modulated Protein (SERCaMP) assay (AID 1508628). Further: nearly all actives have a fitted effect of over 40% in size. Further: potency means the concentration at half of the fitted maximal effect. In short, it runs like this:
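We seeded SH-SY5Y-GLuc-SERCaMP cells, added compounds (three concentrations in the primary run, eleven up to 76.6 uM in confirmation), incubated 16 h, depleted ER calcium with thapsigargin, and read luciferase 4 h later.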
(In general: qHTS replaces the single test concentration by a dilution series.)

Test [3] can be described thus: Cell Viability qHTS for small molecule stabilizers of the endoplasmic reticulum resident proteome (AID 1508629).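 Further: compound exposure about 46 h in total before the viability read.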 Further: potency means the concentration at half of the fitted maximal effect. Conditions: cell viability counter-screen, 100 nM thapsigargin for final 4 h.
Test [4] has as its target Lysosomal acid glucosylceramidase (Homo sapiens) (UniProt P04062). Description: Glucocerebrosidase-p2 (AID 348; in the data active means potency below about 10 µM; further: potency means the concentration at half of the fitted maximal effect). The settings on record: purified GBA, blue fluorogenic substrate, 40 min. In outline: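 Compounds titrated from 0.6 nM upwards against 0.2 nM enzyme in pH 5.9 citric acid/KH2PO4, taurocholate, tween-20; blue fluorogenic substrate 80 uM, 40 min room temperature, stopped and read Ex 365/Em 440 for AC50.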

A short description of test [5]: AP1 Signaling Pathway (AID 357; active means well fitted curve in either direction with a large enough effect, not every such curve was filed as active;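 further: ME-180 reporter cells stimulated with EGF at its EC50 level; on the % scale 0 is the no-effect control and ±100 the full control effect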). The settings on record: ME-180 AP-1-bla reporter, EGF-induced, beta-lactamase ratio, 5 h; at 7.69 µM (top of the series) unless noted. In outline:
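Titration-series screen for positive or negative modulators of EC50 EGF-induced signaling in ME-180 cells carrying an AP-1-driven beta-lactamase reporter. After 5 hours at 37 degrees Celsius, CCF4 460nm/530nm emission ratio gave %Activity; AC50 values derived.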

Test [6] deals with Cytochrome P450 1A2 (Homo sapiens) (UniProt P05177). Description: p450-cyp1a2 (AID 410; calls by dose curve; further: potency means the concentration at half of the fitted maximal effect). In outline: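 Inhibition was calculated relative to 57 uM furafylline (full inhibition). The reaction used human CYP1A2 at 20nM with Luciferin-ME at its Km, 100uM, driven by an NADPH-regenerating system for 60 min at room temperature.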
A short description of test [7]: NFAT Signaling Pathway (AID 444; active means well fitted curve in either direction with a large enough effect, not every such curve was filed as active;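 further: carbachol stimulus at about its EC50 of 1 µM final; on the % scale 0 is the no-effect control and ±100 the full control effect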). Conditions: Jurkat NFAT-bla M1, carbachol, beta-lactamase ratio, 5 h; at 7.69 µM (top of the series) unless noted. In outline:
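Read-out: CCF4 FRET ratio (460 nm/530 nm) after 1 h RT dye loading, used for %activity and AC50 from titration series. Cells: Jurkat NFAT-β-lactamase/M1 line, treated with compound plus 1 uM carbachol for 5 h, 37 °C.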

Test [8] in a line: Stat Signaling Pathway (AID 446; active means well fitted curve in either direction with a large enough effect, not every such curve was filed as active;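 further: ME-180 cervical cancer cells given 40 pM IL-6 alongside compound; SIE-controlled beta-lactamase reporter measured as 460/530 nm FRET emission ratio; on the % scale 0 is the no-effect control and ±100 the full control effect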). Conditions: ME-180 SIE beta-lactamase reporter, IL-6 stimulated, 5 h; at 7.69 µM (top of the series) unless noted. In outline: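 Screening format detects activators and inhibitors alike: ME-180 SIE-bla cells stimulated at 40 pM IL-6 for 5 hrs with compound, then dual-emission beta-lactamase read at 405 nm excitation.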
Test [9] has as its target Glucocorticoid receptor (Homo sapiens) (UniProt P04150). Briefly: GR-GFP Redistribution (AID 450;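 active means compounds whose dose series gives a full or clear partial fitted curve of increased nuclear translocation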; further: potency means the concentration at half of the fitted maximal effect). The settings on record: U2OS GR-GFP nuclear translocation, laser cytometry, 2 h.
Test [10] shares this target. Description: GR-EFC Redistribution (AID 451; calls by dose curve; further: potency means the concentration at half of the fitted maximal effect). Conditions: CHO-K1 GR-EFC translocation, beta-gal luminescence, 2 h. In outline: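 Translocation of GR-ED fusion to nuclear EA restores b-gal, read by luminescence after 1 h room-temperature detection. Engineered CHO-K1 biosensor cells, 1,000/well, exposed 2 h at 37 C to titrations up to 46 uM final.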
Test [11] addresses Mitogen-activated protein kinase 10 (Mus musculus) (UniProt Q61831). Description: JNK3 AlphaScreen Assay (AID 530; active means well fitted curve in either direction with a large enough effect, not every such curve was filed as active;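 further: kinase came from lysate of stimulated human HepG2 cells; signal reports phosphorylation of biotinylated GST-cJun 1-79 at Ser73 with 10 µM ATP; on the % scale 0 is the no-effect control and ±100 the full control effect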). In short, it runs like this: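 Room-temperature AlphaScreen kinase assay; pre-activated HepG2 lysate as JNK3 source, biotin-GST-cJun(1-79) substrate, 10 uM ATP, compound 15 min preincubation.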
The nature of test [12]: Confirmation and Secondary Assay for Modulators of Hemoglobin Beta Chain Splicing at IVS2 654 locus (AID 910).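 Further: HeLa cells stably carrying EGFP split by mutant beta-globin IVS2-654 intron; per-well total GFP intensity by laser scanning cytometry after 2-day treatment; % of control where 0% means no effect.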 In outline:
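Readout: per-well total peak green fluorescence (488 nm ex, 500–520 nm em) from objects 5–250 µm, reflecting correct splicing of an EGFP-654 reporter. Compounds were applied for 2 days at 37 °C to overnight-plated HeLa EGFP-654 cells; controls were DMSO and 500 nM IVS2-654 PNA.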

The nature of test [13]: Confirmation and Secondary Assay for Modulators of Hemoglobin Beta Chain Splicing at IVS2 705 locus (AID 930).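 Further: HeLa cells stably expressing the EGFP-705 splicing reporter; GFP fluorescence per well restored by corrected splicing of the IVS2-705 intron in EGFP; % of control where 0% means no effect.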 In outline:
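Per-well GFP, captured at 1 x 8 µm resolution with 488 nm excitation, served as the read-out for HeLa EGFP-705 cells incubated 2 days with test compound versus DMSO.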

A short description of test [14]: qHTS Assay for Lipid Storage Modulators (AID 1519; calls by dose curve). The settings on record: Drosophila S3 cells, BODIPY lipid droplet/cell ratio, laser cytometry, cells loaded with oleic acid; for activity change, negative = inhibition: at 57.5 µM (top of the series). In outline:
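Cells seeded at 5,000 per well were treated with compounds over a concentration series and loaded with oleic acid (400 uM, as added). Lipid droplet fluorescence (488 nm excitation, 500-530 nm channel) was read by laser-scanning cytometry and normalized to 20 uM Triacsin C.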

Test [15] can be described thus: Primary qHTS for small molecule stabilizers of the endoplasmic reticulum resident proteome: Secreted ER Calcium Modulated Protein (SERCaMP) assay (AID 1508630). Further: potency means the concentration at half of the fitted maximal effect. In outline: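 GLuc-SERCaMP-expressing SH-SY5Y cells, pretreated 16 h with compound, are challenged with thapsigargin to empty ER calcium stores; after 4 h, coelenterazine is added directly to the medium and luminescence is imaged.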

Test [16] deals with Rap guanine nucleotide exchange factor 3 (Homo sapiens) (UniProt O95398). Description: Confirmatory qHTS for agonist of cAMP-regulated guanine nucleotide exchange factor 3 (EPAC1) (AID 1645881).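 Further: EPAC1 catalysed release of BODIPY-GDP from Rap1B seen as fluorescence loss; 100% = effect of cAMP agonist control; nearly all actives have a fitted effect of over 75% in size.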
The target of test [17] is Rap guanine nucleotide exchange factor 4 (Homo sapiens) (UniProt Q8WZA2). Briefly: Confirmatory qHTS for agonist of cAMP-regulated guanine nucleotide exchange factor 4 (EPAC2) (AID 1645884).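 Further: nucleotide exchange releases bodipy-GDP from Rap1 and this lowers its fluorescence; on the % scale 0 is the no-effect control and ±100 the full control effect; nearly all actives have a fitted effect of over 65% in size.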
Test [18] has as its target 3',5'-cyclic-AMP phosphodiesterase 4B (Homo sapiens) (UniProt Q07343). Description: qHTS Assay for Inhibitors of PDE-IV (AID 607; active means well fitted activation curve with a large enough effect in the main read-out, with a control signal flat, not every such curve was filed as active; further: % of control where 0% means no effect). In short, it runs like this: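 The readout is membrane depolarisation from a cAMP-sensing CNG channel, detected with a potential dye at ex 535/em 590. Cells were HEK293-derived (endogenous PDE-IV) at 1000 cells/well, titrated up to 22.9 uM final.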

In test [19] the target is Cytochrome P450 3A4 (Homo sapiens) (UniProt P08684). Briefly: qHTS Assay for Activators of Cytochrome P450 3A4 (AID 885). Further: nearly all actives have a fitted effect of over 65% in size. In outline:
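Steps: enzyme/substrate mix dispensed; compound added, 10 min RT; NADPH regeneration solution added, 60 min RT; luciferin detection buffer stops reaction; 20 min later luminescence measured.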

Test [20] has as its target Dual specificity protein kinase CLK4 (Homo sapiens) (UniProt Q9HAZ1). Briefly: qHTS Assay for Inhibitors of CDC-like Kinase 4 (ADP-Glo Assay) (AID 1771). Further: potency means the concentration at half of the fitted maximal effect; nearly all actives have a fitted effect of over 70% in size. In outline:
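Kinase reaction: Clk4 at 25 nM, RS repeat peptide substrate at 100 uM, ATP at 1 uM, 1 hr, room temperature. Product ADP detected as luciferase signal via ADP-Glo.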

For test [21], the target named is Ubiquitin carboxyl-terminal hydrolase 1 (Homo sapiens) (UniProt O94782). Description: Inhibitors of USP1/UAF1: Pilot qHTS (AID 504865).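 Further: rhodamine fluorescence freed from ubiquitin-rhodamine substrate followed over time; top concentration of the series differs between compounds; on the % scale 0 is the no-effect control and ±100 the full control effect; nearly all actives have a fitted effect of over 35% in size.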 In outline: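 USP1/UAF1 complex (1nM) preincubated with compound 15 min at room temperature, then Ub-Rho substrate (150nM final) added. Fluorescence read kinetically at 480/540 nm, 6 reads every 60 seconds. Buffer: 50mM HEPES pH 7.8, 0.5mM EDTA, 0.1 mg/ml BSA, 1mM TCEP, 0.01% Tween-20.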

Setting [22] is: measured here: cell count channel max response.
The mark [23] stands for this setting: measured here: lipid channel max response.

Structures are written as SMILES. Inconclusive results are not listed. Active and inactive are the calls of the source. Unless noted, the call rests on the fitted dose curve; in most records, active means well fitted curve in the direction sought with a large enough effect; inconclusive means small, poorly fitted or top-dose-only effect, or another doubt; inactive means no such curve, though single readings can be large; an effect the other way counts as inactive or inconclusive. Bounds are passed on as bounds.

Sequence of Glucocorticoid receptor (Homo sapiens) (P04150 whole entry, looked up, the tested form may be a part): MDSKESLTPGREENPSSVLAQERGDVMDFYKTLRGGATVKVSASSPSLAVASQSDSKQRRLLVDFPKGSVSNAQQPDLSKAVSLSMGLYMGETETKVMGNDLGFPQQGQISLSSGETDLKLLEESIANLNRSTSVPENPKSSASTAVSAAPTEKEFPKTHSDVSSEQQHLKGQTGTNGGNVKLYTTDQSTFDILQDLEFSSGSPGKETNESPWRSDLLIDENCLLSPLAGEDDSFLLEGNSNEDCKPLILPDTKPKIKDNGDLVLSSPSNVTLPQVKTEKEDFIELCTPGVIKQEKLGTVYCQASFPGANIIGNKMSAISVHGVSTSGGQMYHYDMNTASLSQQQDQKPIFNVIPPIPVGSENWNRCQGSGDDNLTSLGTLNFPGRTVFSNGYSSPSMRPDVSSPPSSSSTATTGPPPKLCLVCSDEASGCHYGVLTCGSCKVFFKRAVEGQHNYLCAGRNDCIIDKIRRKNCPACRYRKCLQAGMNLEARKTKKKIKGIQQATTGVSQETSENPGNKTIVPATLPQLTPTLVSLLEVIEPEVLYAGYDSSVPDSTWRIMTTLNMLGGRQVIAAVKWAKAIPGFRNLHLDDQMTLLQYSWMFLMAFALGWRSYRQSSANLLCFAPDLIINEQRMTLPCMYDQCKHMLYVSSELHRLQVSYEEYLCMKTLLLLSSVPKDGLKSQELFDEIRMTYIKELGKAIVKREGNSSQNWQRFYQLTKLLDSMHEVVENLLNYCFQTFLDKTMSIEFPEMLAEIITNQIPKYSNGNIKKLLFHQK
Sequence of Cytochrome P450 1A2 (Homo sapiens) (P05177 whole entry, looked up): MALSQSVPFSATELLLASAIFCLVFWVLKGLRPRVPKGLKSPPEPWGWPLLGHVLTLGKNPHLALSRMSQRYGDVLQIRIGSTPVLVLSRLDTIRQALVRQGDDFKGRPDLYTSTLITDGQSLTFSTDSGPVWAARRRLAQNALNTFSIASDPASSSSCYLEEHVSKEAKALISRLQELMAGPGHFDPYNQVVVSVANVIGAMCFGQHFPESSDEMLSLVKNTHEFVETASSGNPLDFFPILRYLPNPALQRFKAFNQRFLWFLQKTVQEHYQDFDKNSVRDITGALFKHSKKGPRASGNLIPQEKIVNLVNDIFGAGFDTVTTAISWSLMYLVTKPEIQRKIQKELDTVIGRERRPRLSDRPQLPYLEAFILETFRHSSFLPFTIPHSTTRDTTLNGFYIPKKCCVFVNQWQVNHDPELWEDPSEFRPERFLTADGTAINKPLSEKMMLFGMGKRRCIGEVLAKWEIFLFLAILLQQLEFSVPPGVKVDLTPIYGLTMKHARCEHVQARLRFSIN
Sequence of 3',5'-cyclic-AMP phosphodiesterase 4B (Homo sapiens) (Q07343 whole entry, looked up): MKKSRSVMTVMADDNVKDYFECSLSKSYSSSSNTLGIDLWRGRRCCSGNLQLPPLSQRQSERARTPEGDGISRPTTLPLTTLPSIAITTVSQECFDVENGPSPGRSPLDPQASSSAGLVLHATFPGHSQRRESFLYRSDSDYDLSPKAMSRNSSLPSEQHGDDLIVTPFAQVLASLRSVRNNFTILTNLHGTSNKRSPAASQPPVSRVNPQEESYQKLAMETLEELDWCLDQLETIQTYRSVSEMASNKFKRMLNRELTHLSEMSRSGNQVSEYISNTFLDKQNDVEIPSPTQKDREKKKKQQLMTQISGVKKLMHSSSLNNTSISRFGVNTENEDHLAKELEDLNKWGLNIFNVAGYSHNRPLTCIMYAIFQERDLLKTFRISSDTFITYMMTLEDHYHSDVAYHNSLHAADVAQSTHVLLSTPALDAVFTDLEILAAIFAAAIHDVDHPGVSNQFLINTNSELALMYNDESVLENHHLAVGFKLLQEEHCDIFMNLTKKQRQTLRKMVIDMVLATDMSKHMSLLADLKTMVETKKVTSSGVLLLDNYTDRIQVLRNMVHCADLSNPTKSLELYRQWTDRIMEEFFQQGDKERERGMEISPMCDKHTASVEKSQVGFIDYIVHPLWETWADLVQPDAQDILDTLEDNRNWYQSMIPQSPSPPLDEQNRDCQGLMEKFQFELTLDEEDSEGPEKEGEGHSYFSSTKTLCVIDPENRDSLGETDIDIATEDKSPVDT
Sequence of Lysosomal acid glucosylceramidase (Homo sapiens) (P04062 whole entry, looked up): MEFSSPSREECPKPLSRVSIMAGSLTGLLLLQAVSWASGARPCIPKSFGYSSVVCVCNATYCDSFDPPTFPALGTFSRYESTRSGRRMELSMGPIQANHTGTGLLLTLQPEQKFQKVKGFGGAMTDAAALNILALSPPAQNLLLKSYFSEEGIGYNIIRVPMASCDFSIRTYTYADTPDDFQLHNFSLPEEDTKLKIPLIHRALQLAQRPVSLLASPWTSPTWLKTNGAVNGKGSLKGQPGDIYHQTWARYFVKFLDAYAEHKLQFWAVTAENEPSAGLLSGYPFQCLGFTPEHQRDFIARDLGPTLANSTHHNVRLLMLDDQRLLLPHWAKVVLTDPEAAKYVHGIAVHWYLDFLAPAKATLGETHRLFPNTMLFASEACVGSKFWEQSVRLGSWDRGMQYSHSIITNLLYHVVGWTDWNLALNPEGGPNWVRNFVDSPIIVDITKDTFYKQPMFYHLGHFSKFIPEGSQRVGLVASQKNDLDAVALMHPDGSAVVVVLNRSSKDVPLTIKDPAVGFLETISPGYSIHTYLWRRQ
Sequence of Rap guanine nucleotide exchange factor 3 (Homo sapiens) (O95398 whole entry, looked up): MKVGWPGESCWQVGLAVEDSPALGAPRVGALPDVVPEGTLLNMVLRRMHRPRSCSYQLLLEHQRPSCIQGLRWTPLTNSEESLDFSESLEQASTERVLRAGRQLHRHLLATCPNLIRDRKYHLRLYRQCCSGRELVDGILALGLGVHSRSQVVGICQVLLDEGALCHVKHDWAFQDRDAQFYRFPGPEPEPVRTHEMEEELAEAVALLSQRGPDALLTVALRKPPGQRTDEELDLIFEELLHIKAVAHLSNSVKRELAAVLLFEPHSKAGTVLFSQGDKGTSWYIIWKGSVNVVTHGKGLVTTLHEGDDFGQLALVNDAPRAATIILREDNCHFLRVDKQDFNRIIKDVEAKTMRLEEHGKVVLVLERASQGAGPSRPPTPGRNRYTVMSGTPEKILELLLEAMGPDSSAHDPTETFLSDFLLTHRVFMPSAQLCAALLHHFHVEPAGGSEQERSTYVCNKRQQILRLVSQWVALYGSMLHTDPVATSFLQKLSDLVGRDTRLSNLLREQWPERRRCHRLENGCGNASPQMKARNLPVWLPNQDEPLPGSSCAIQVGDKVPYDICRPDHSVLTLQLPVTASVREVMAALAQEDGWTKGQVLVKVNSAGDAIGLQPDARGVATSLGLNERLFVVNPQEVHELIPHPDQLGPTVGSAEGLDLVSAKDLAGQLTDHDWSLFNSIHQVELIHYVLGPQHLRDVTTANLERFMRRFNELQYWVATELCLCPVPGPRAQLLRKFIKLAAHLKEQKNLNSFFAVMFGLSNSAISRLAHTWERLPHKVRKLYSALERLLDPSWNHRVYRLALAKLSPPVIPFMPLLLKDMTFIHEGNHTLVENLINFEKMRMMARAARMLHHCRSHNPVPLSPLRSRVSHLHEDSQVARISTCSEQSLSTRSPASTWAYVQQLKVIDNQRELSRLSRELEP
Sequence of Ubiquitin carboxyl-terminal hydrolase 1 (Homo sapiens) (O94782 whole entry, looked up): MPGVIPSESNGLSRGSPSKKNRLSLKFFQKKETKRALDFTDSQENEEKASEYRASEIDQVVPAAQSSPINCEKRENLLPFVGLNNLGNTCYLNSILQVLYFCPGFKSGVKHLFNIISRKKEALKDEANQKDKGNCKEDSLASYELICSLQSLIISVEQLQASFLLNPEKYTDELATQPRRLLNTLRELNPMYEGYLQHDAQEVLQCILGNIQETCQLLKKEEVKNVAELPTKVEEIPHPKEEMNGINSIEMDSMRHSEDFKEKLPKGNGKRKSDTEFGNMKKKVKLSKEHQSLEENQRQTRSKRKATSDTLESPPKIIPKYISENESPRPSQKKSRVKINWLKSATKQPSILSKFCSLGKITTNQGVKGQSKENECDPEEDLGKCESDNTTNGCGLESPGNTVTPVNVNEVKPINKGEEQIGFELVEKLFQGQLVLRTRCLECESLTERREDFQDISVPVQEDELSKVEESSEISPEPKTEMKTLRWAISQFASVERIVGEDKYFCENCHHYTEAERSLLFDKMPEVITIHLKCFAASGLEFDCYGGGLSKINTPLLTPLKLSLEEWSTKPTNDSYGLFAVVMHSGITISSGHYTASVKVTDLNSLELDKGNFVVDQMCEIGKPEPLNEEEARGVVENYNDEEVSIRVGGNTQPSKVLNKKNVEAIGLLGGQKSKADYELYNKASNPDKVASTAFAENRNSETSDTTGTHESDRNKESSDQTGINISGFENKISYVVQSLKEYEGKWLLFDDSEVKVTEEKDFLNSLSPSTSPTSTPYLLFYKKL
Sequence of Cytochrome P450 3A4 (Homo sapiens) (P08684 whole entry, looked up): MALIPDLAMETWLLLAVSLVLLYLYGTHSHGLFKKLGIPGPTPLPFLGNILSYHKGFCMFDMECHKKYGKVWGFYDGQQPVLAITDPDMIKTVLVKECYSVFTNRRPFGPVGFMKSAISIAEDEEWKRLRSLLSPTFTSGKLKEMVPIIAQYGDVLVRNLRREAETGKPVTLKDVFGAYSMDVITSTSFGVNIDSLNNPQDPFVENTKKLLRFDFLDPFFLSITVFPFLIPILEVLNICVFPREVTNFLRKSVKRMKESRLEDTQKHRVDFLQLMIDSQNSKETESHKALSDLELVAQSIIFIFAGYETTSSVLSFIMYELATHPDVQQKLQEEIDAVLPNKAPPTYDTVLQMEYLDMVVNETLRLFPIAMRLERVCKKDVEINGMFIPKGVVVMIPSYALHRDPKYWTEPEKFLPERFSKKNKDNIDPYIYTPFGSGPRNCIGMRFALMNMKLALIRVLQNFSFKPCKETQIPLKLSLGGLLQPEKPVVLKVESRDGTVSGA

As to `CC(=O)N[C@H]1C(O[C@@H]2O[C@H](C[C@@H](O)[C@H]3O[C@@H](N4CCC(=O)NC4=O)[C@H](O)[C@@H]3O)[C@H](O)[C@H](O)[C@H]2NC(=O)/C=C/CCCCCCCCCCC(C)C)OC(CO)[C@@H](O)[C@@H]1O` (some centres not stated), the Potency in [1] was 35.5 µM (active); in [2], 0.562 µM (active); in test [3], 0.398 µM (active).

Take `Cc1ccc(C(=O)N/C(=C\c2cccs2)c2nc3ccccc3[nH]2)cc1`: the Potency entry in test [1] and in test [2] was “inactive” in each case. Further, the max response in test [3] was 8.84% (inactive).

For `CN1CCN(c2nc(-c3cccc(C#N)c3)nc3ccccc23)CC1`, the Potency in test [4] is > 11.4 µM (inactive); in [6], 1.58 µM (active); in test [9], > 46 µM (inactive); in test [10], > 46 µM (inactive); in [2], 12.6 µM (active). In addition, the activity change, negative = inhibition is 9.54% (inactive) in [5], -2.42% (inactive) in test [7] and 8.44% (inactive) in test [14]. Also, the activity, negative = inhibition in test [8] is 21.4% (inactive). Further, the compound was classed as inactive in [11], in test [12] and in [13]. Also, the max response in test [14] (setting [22]) was 3.27%; in test [14] (setting [23]), 7.86%. In addition, the Potency entry in test [1] is “inactive”.

As to `COc1ccc(Oc2ncc3nc(CCc4ccccc4)c(=O)n(C[C@H]4CCCO4)c3n2)cc1`, the Potency in test [15] was 35.5 µM (active).

In the case of `Cc1ccccc1-c1nccc(Nc2ccc(F)cc2)n1`, the compound was called inactive in test [16] and in test [17].

As to `N#CCCn1c(=O)c(CCc2ccccc2)nc2cnc(OCc3ccccc3)nc21`, the Potency was > 11.4 µM (inactive) in [4]; 12.6 µM (active) in test [6]; > 9.22 µM (inactive) in test [9]; > 46 µM (inactive) in [10]; 31.6 µM (active) in test [2]. Also, the activity change, negative = inhibition in test [5] was -4.26% (inactive); in test [7], -3.34% (inactive). Moreover, the activity, negative = inhibition in [8] was -0.503% (inactive).

For the compound `COc1ncc2nc(CCc3ccccc3)c(=O)n(C3CC3)c2n1`, the Potency was > 11.4 µM (inactive) in test [4], 3.16 µM (active) in test [6], > 9.22 µM (inactive) in [9] and > 46 µM (inactive) in test [10]. The activity change, negative = inhibition is -0.42% (inactive) in [5] and 0.053% (inactive) in [7]. Moreover, the activity, negative = inhibition in test [8] was -2.79% (inactive). Further, the compound was classed as inactive in test [11]. The Potency result in [18], in test [19] and in test [1] was “inactive” each time.

In the case of `COCCn1c(=O)c(-c2ccccc2)nc2cnc(OCc3ccccc3)nc21`, the Potency in test [4] was > 11.4 µM (inactive); in test [9] it was > 9.22 µM (inactive); in test [10], > 46 µM (inactive); in [2], 39.8 µM (active). The activity change, negative = inhibition in [5] is -11.6% (inactive); in test [7], 0.0505% (inactive). For the same compound, the activity, negative = inhibition in test [8] is -5.1% (inactive). In addition, the Potency result in test [18] is “inactive”.

On to `O=c1c(-c2cc(F)cc(F)c2)nc2cnc(N3CCNCC3)nc2n1-c1ccccc1`, for which the Potency in test [4] is > 11.4 µM (inactive); in [9] it was > 9.22 µM (inactive); in test [10] it was > 46 µM (inactive); in test [20], 22.4 µM (active). Further, the compound was called inactive in test [11]. Also, the Potency result in test [18], in [21] and in test [1] was “inactive” each time. For the same compound, the activity change, negative = inhibition in [14] is 4.01% (inactive). Also, the max response in test [14] (setting [22]) is 3.1%; in [14] (setting [23]), 4.03%.
